This is an account of results in PMC7862700, “An all-to-all approach to the identification of sequence-specific readers for epigenetic DNA modifications on cytosine”.

Common to all, as to experiment: DAPPL (digital affinity profiling via proximity ligation, sequencing); 10 mM Tris-HCl pH 7.5, 50 mM NaCl, 1 mM DTT, 4% glycerol, room temperature, 30 min; GST-TFs on glutathione beads, 16-mer random dsDNA library, 0.1% formaldehyde crosslink after washing; high values mean tight binding
One assay has as its target T1, FEV (Homo sapiens, UniProt Q99581 1-238).
T1 sequence: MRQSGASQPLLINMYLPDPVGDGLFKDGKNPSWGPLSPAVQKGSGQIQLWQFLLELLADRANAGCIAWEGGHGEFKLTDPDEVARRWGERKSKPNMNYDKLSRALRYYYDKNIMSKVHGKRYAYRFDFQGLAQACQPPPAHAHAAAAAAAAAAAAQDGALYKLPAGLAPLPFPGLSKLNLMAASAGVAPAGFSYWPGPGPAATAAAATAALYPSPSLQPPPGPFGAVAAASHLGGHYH
Particulars: protein: recombinant; tags: N-terminal GST; dsDNA, one strand shown. Summed up:
(§1)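 Binding signal is each hexamer's read frequency for a factor divided by its frequency in the tag-only sample. The factors were GST-fused human transcription factors from yeast, captured on glutathione beads, DNA-barcoded and pooled with that sample. Pools were incubated with 200 nmole of a random double-stranded 16-mer DNA library in Tris/NaCl/DTT/glycerol buffer at room temperature for 30 min, then washed, crosslinked with 0.1% formaldehyde, proximity-ligated with BsaI/T4 ligase (1 h, 37 °C), PCR-amplified and sequenced on an Illumina NextSeq500.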

A further assay concerns the target ETV5 (Homo sapiens, UniProt P41161 1-510). As to conditions: protein: recombinant; tags: N-terminal GST; dsDNA, one strand shown. Put shortly:
as §1

Another assay concerns the target HSF1 (Homo sapiens, UniProt Q00613 1-529). As to conditions: protein: recombinant; tags: N-terminal GST; chain copies: 3; dsDNA, one strand shown. Summed up:
as §1

The next assay addresses T2, SPIC (Homo sapiens, UniProt Q8N5J4 1-248).
T2 sequence: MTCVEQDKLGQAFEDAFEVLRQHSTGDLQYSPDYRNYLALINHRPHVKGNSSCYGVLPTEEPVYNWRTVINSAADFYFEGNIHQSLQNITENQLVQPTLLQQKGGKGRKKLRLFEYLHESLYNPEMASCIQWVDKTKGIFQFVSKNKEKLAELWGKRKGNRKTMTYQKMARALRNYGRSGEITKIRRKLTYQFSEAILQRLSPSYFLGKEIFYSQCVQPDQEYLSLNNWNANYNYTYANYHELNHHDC
Particulars: protein: recombinant; tags: N-terminal GST; dsDNA, one strand shown. Put shortly:
as §1

Another assay addresses ELF4 (Homo sapiens, UniProt Q99607 1-663). Particulars: protein: recombinant; tags: N-terminal GST; dsDNA, one strand shown. Put shortly:
as §1

In another assay the target is T3, ELK4 (Homo sapiens, UniProt P28324-2 1-405).
T3 sequence: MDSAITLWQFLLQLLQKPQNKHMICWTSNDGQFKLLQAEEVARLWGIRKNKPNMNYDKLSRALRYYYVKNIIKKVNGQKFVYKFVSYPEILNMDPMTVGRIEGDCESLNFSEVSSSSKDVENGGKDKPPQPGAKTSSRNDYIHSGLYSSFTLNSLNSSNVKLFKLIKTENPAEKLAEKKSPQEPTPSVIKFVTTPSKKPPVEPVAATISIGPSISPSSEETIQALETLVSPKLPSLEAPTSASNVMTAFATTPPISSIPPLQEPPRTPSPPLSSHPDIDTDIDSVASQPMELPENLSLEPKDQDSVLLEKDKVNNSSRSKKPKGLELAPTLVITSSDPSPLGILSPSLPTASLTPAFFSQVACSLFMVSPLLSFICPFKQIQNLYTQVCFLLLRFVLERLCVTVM
As to conditions: protein: recombinant; tags: N-terminal GST; dsDNA, one strand shown. Put shortly: as §1

In another assay the target is T4, ETV2 (Homo sapiens, UniProt O00321 1-342).
T4 sequence: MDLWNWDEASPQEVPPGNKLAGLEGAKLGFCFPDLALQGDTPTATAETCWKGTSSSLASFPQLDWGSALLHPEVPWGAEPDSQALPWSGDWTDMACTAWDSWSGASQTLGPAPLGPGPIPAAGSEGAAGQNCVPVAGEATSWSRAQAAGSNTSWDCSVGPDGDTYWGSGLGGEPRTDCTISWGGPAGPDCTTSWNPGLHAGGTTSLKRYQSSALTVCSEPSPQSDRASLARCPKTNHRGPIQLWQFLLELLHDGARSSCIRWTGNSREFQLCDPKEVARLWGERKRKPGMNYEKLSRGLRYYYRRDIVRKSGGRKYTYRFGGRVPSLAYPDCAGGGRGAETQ
Particulars: protein: recombinant; tags: N-terminal GST; dsDNA, one strand shown. Put shortly: as §1

The target in another assay is T5, ELF3 (Homo sapiens, UniProt P78545 1-371).
T5 sequence: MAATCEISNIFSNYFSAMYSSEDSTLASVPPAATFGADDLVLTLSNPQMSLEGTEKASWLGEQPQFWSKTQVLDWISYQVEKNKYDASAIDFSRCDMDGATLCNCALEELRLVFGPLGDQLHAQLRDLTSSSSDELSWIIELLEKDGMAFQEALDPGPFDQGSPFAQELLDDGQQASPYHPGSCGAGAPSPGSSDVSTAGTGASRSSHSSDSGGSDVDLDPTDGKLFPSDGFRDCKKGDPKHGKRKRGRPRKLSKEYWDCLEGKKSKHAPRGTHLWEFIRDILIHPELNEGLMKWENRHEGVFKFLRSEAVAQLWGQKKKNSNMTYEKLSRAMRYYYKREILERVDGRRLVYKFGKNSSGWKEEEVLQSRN
As to conditions: protein: recombinant; tags: N-terminal GST; dsDNA, one strand shown. Put shortly: as §1

In the next assay the target is CRX (Homo sapiens, UniProt O43186 1-299). As to conditions: protein: recombinant; tags: N-terminal GST; dsDNA, one strand shown. Summed up: as §1
A further assay has as its target ETV1 (Homo sapiens, UniProt P50549 1-477). As to conditions: protein: recombinant; tags: N-terminal GST; dsDNA, one strand shown. Put shortly: as §1
The target of the next assay is T6, ERF (Homo sapiens, UniProt P50548 1-548).
T6 sequence: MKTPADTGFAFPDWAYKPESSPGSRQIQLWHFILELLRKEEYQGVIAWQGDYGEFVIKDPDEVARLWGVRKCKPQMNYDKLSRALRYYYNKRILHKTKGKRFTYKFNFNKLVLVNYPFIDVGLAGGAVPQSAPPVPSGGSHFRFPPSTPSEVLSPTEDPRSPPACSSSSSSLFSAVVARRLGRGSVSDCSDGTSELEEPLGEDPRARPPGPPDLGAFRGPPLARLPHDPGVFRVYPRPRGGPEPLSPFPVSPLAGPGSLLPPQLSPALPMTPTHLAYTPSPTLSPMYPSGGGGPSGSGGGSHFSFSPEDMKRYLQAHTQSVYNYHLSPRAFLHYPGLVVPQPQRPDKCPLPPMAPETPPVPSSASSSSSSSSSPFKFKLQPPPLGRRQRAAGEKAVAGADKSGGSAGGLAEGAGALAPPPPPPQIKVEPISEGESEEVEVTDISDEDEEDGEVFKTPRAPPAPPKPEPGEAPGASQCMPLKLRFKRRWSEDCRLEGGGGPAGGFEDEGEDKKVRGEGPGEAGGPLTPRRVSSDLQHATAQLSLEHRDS
Particulars: protein: recombinant; tags: N-terminal GST; dsDNA, one strand shown. Put shortly:
as §1

A further assay concerns the target T7, ETV3L (Homo sapiens, UniProt Q6ZN32 1-361).
T7 sequence: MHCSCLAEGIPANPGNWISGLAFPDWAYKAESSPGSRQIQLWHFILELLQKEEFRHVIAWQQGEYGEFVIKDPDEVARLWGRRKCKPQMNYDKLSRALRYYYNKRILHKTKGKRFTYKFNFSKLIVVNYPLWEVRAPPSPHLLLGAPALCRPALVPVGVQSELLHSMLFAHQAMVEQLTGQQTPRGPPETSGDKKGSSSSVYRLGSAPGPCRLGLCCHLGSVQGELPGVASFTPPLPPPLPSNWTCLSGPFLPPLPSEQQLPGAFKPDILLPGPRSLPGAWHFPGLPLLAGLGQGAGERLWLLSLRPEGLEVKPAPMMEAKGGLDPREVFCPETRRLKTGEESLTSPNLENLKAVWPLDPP
As to conditions: protein: recombinant; tags: N-terminal GST; dsDNA, one strand shown. Put shortly:
as §1

The next assay deals with T8, ETS2 (Homo sapiens, UniProt P15036 1-469).
T8 sequence: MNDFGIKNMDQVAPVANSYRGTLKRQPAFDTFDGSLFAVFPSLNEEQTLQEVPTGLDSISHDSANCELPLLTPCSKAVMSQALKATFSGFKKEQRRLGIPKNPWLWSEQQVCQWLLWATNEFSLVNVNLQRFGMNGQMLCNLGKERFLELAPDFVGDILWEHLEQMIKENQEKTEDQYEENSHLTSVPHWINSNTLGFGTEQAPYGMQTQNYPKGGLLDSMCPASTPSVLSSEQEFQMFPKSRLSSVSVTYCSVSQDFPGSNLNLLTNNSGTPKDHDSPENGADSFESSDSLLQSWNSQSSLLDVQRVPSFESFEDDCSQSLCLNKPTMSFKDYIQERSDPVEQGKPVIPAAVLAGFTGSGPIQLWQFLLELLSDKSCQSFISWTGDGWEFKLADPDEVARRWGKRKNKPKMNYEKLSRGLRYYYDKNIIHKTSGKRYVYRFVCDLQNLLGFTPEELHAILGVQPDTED
As to conditions: protein: recombinant; tags: N-terminal GST; dsDNA, one strand shown. Summed up:
as §1

A further assay addresses T9, SPDEF (Homo sapiens, UniProt O95238 1-335).
T9 sequence: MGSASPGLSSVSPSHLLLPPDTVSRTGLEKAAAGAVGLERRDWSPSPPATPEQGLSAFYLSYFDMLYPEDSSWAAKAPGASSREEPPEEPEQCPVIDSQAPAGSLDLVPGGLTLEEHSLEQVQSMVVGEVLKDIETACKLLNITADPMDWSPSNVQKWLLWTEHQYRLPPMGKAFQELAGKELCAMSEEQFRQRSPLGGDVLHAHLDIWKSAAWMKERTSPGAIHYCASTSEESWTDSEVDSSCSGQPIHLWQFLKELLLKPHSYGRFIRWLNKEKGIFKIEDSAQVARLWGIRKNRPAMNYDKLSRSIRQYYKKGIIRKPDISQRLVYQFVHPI
As to conditions: protein: recombinant; tags: N-terminal GST; dsDNA, one strand shown. Summed up:
as §1

The target in the next assay is T10, ETV7 (Homo sapiens, UniProt Q9Y603 1-341).
T10 sequence: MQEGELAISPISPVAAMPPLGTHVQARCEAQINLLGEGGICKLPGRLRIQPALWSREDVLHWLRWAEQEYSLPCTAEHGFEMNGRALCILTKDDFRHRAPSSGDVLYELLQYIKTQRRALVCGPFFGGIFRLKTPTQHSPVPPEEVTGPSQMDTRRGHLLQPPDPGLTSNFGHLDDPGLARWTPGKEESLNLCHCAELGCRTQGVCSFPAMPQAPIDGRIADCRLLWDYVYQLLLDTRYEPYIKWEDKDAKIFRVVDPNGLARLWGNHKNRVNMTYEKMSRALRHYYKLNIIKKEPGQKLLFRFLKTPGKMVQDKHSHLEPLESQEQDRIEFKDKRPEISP
Particulars: protein: recombinant; tags: N-terminal GST; dsDNA, one strand shown. Put shortly:
as §1

The target of the next assay is T11, ELF5 (Homo sapiens, UniProt Q9UKW6-2 1-255).
T11 sequence: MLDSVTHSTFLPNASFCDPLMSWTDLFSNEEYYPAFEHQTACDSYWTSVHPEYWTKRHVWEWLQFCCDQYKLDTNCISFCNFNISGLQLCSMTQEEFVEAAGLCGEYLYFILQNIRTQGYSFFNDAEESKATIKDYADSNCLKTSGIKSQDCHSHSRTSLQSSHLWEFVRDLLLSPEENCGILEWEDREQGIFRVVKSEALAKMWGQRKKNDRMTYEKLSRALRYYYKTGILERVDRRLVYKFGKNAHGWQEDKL
As to conditions: protein: recombinant; tags: N-terminal GST; dsDNA, one strand shown. Put shortly: as §1

For the next assay, the target named is T12, ETV3 (Homo sapiens, UniProt P41162-2 1-143).
T12 sequence: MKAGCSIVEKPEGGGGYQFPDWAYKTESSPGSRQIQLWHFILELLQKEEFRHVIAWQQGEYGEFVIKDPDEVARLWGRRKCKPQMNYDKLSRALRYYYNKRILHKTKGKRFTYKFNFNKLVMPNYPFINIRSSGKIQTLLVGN
Particulars: protein: recombinant; tags: N-terminal GST; dsDNA, one strand shown. Put shortly: as §1

In another assay the target is ETV6 (Homo sapiens, UniProt P41212 1-452). Particulars: protein: recombinant; tags: N-terminal GST; dsDNA, one strand shown. Put shortly: as §1
Chain of ETV6 (P41212 whole entry): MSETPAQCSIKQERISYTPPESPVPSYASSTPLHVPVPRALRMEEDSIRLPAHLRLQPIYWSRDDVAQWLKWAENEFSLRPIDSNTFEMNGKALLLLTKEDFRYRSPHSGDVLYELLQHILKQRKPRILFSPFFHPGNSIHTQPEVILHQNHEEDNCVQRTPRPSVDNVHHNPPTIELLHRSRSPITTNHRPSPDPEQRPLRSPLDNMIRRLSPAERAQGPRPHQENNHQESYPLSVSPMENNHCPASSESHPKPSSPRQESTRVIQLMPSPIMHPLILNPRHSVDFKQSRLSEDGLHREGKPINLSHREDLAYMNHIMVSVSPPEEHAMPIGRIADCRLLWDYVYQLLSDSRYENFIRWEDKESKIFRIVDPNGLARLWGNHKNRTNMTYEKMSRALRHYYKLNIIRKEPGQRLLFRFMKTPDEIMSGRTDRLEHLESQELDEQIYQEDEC

Chain of HSF1 (Q00613 whole entry): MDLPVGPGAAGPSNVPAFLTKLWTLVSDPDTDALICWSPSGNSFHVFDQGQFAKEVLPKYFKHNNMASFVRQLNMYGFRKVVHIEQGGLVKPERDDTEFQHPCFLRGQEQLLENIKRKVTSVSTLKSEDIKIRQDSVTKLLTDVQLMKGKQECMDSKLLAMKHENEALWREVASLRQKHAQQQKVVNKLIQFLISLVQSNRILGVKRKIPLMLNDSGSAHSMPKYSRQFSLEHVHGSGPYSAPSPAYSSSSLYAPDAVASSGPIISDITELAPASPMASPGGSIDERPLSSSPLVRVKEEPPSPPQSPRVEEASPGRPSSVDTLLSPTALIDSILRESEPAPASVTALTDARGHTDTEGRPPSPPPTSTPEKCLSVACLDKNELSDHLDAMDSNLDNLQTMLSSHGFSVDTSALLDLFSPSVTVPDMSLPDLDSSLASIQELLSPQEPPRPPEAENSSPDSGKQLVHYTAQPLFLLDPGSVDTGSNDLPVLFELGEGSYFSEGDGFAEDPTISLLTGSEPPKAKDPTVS
Chain of ETV5 (P41161 whole entry): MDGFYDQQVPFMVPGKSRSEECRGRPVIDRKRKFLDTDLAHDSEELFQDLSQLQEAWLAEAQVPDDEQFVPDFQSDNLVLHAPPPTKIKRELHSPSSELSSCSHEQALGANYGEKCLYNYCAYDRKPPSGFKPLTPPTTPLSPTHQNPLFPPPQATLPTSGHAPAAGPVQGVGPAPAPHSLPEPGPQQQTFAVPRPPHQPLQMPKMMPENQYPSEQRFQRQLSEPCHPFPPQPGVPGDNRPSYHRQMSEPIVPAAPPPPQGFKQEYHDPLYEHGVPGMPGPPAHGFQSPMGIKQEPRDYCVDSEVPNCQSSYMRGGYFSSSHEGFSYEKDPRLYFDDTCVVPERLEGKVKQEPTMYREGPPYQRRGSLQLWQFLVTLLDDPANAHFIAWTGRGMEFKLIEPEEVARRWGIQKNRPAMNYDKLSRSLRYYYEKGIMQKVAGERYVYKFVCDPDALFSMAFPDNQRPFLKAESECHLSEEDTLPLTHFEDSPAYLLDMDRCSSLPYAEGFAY
Chain of CRX (O43186 whole entry): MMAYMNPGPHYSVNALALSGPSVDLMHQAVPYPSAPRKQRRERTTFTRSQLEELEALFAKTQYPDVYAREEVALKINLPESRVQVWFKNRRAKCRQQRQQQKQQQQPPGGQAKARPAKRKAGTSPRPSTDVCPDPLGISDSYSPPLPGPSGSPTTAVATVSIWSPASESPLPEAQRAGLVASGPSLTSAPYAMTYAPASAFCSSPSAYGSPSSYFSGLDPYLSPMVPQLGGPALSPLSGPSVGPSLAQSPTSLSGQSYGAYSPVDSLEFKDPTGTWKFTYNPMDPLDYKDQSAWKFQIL
Chain of ELF4 (Q99607 whole entry): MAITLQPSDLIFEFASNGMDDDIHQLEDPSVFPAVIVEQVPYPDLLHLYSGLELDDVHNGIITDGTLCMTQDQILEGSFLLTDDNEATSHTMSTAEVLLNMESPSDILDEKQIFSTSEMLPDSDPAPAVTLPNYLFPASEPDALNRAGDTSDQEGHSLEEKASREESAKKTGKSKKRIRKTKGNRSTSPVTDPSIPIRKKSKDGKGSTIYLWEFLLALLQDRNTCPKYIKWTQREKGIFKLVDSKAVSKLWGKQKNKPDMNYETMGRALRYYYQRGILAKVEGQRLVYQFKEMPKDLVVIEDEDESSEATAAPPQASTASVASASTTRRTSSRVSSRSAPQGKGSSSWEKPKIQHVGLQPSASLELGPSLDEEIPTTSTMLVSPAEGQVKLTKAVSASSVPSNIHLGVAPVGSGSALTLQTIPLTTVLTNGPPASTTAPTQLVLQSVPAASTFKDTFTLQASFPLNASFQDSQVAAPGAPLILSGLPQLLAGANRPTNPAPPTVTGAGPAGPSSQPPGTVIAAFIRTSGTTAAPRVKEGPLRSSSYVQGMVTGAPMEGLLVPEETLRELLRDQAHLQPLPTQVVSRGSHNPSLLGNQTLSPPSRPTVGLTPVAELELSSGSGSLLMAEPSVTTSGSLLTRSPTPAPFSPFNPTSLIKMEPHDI
Chain of ETV1 (P50549 whole entry): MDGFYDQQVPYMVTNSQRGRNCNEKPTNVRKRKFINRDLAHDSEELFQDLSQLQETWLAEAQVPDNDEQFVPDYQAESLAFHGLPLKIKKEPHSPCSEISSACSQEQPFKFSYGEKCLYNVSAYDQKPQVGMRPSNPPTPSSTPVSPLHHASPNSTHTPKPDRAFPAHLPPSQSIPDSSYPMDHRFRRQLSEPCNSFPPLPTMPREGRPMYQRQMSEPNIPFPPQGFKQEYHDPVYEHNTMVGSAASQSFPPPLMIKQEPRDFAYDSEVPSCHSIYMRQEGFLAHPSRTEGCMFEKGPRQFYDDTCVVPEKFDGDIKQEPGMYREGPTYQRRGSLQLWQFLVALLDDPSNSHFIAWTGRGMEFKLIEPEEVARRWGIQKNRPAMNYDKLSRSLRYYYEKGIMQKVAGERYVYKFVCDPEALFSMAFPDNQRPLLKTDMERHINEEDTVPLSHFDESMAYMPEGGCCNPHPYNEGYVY

TTCTGG: the binding signal is 1.19 fold enrichment (6-mer frequency, TF over GST control) with FEV; 1.16 fold enrichment (6-mer frequency, TF over GST control) with ETV5; 4.45 fold enrichment (6-mer frequency, TF over GST control) with HSF1; 1.36 fold enrichment (6-mer frequency, TF over GST control) with SPIC; 1.29 fold enrichment (6-mer frequency, TF over GST control) with ELF4; 1.35 fold enrichment (6-mer frequency, TF over GST control) with ELK4. The binding signal was 1.42 fold enrichment (6-mer frequency, TF over GST control) in the assay with ETV2; 1.21 fold enrichment (6-mer frequency, TF over GST control) with ELF3; 1.76 fold enrichment (6-mer frequency, TF over GST control) in the assay with CRX; 1.21 fold enrichment (6-mer frequency, TF over GST control) with ETV1; 1.35 fold enrichment (6-mer frequency, TF over GST control) with ERF; 1.23 fold enrichment (6-mer frequency, TF over GST control) with ETV3L. Besides, the binding signal in the assay with ETS2 is 1.19 fold enrichment (6-mer frequency, TF over GST control); with SPDEF, 1.23 fold enrichment (6-mer frequency, TF over GST control); with ETV7 it was 1.21 fold enrichment (6-mer frequency, TF over GST control); with ELF5, 1.22 fold enrichment (6-mer frequency, TF over GST control); with ETV3, 1.2 fold enrichment (6-mer frequency, TF over GST control); in the assay with ETV6, 1.32 fold enrichment (6-mer frequency, TF over GST control).
